hDAT+cocaine: changed human dopamine transporter uptake under cocaine IC80; Q01959; LLC-PK1 hDAT cells, [14C]-dopamine uptake with cocaine IC80; actives deviate in either direction; B-score at 10 µM; 110,000 compounds, 1.3% hits;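 active means Z score or B-score, a plate-position-corrected score, falls beyond the plate's 99.7% confidence bounds, in either direction; inactive means both scores lie inside the 99.7% bounds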;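 further: scored against the spread of the other compound wells on the same plate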
Target sequence (Q01959 whole entry, looked up): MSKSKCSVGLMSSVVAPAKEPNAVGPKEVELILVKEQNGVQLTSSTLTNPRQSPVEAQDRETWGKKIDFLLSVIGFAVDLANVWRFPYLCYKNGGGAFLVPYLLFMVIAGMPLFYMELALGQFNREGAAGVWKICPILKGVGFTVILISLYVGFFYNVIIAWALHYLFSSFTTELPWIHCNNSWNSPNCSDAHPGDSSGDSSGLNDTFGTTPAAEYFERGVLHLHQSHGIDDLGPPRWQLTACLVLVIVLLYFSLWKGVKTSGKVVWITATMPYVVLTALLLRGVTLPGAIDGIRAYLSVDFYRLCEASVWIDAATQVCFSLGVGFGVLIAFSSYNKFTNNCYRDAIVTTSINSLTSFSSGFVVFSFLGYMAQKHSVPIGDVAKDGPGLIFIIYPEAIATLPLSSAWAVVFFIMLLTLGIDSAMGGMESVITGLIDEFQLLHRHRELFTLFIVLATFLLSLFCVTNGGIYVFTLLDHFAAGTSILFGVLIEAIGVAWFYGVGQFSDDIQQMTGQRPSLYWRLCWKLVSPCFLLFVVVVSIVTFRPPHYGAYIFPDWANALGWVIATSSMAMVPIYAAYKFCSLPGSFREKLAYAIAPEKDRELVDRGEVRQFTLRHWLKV
PLK1 inh: blocks human PLK1 kinase activity; AID 619; 97,000 compounds, 0.53% hits; inhibition, % at 10 µM; recombinant PLK1 kinase, TR-FRET peptide phosphorylation;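 active means inhibition of 50% or more in the single-concentration screen; inactive means inhibition below 50%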;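 further: 0% = DMSO max control and 100% = H-89 dihydrochloride min control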
Cav32 inh: inhibitors of human Cav3.2 T-type calcium channel | Cav3.2-expressing cells, Fluo-4 calcium fluorescence FDSS; hits give low values | B-score at 10 µM | 100,000 compounds, 4% hits | AID 449739;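 active means single-dose well whose peak fluorescence ratio is a statistical outlier from its plate by either plate-standardised score or position-corrected B-score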
SDO1 yeast rescue: sdo1-depleted yeast growth rescue; S. cerevisiae sdo1-depleted JHY4D growth rescue, OD600 30 h; hits give high values; pdr5 snq2 efflux-pump mutant strain; z-score at 10 µM; 140,000 compounds, 0.21% hits; AID 817;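 active means z-score above 3 at both the 24 hr and the 30 hr optical density reads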;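 further: z-score against mean and SD of all compound wells on the same plate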
PTK2B oligo ant: blocks oligomerization of human Pyk2 in cells | Q293 cells, Pyk2 FERM NanoBiT luminescence; hits give low values | z-score (the deposit names both 25 µM and 10 µM) | 99,000 compounds, 0.83% hits | AID 1347419;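 active means Z-score of -3 or lower, scaled per plate to the spread of control and sample wells; inactive means z-score above -3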;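 further: negative z-score means lost luminescence so less FERM oligomerization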
Plk1 PBD FP: inhibitors of human Plk1 polo box domain binding; inhibition, %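 (tested at about 20 µM)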; 97,000 compounds, 0.13% hits; Plk1 PBD phosphopeptide binding, fluorescence polarization; in the data active means inhibition above about 34%, passing the limit was not always enough
* hit, by the source's call; . = no result shown. Sampled rows, rich in hits. Any-hit rate of the full collection: about 4.7%.

SMILES | hDAT+cocaine | PLK1 inh | Cav32 inh | SDO1 yeast rescue | PTK2B oligo ant | Plk1 PBD FP
O=C(CCn1c(=O)[nH]c2ccsc2c1=O)N1CCN(c2cccc(Cl)c2)CC1 | 1.2 | -10 | -5.9* | 2.4 | 0.39 | -13
Cc1ccc2[nH]c3c(N4CCN(Cc5ccccc5)CC4)ncnc3c2c1 | 2.2 | -10 | -3.9 | -0.66 | -1.8 | 8
O=C(NCCCCc1ccccc1)C1CC(c2ccccc2C(F)(F)F)=NO1 (stereo not given) | 1.6 | . | -2 | . | . | .
COC(=O)CSc1nnc(CNc2nc(-c3ccccc3)cs2)n1C | 0.066 | -13 | 0.33 | 0.58 | 0.07 | -15
CCn1c(=O)c(C(=O)CN2CCCc3ccccc32)c(N)n(Cc2ccccc2)c1=O | -1 | . | -6.1* | 5.8 | -0.24 | .
CCOCCCNC(=O)C(c1ccc(Cl)cc1)N1CCC2(CC1)OCCO2 (stereo not given) | -8.5* | 3 | 1.7 | -0.5 | 0.48 | 23
COc1ccc(Cc2nc(C(=O)Nc3ccccc3)cs2)cc1 | -1.8 | -9 | -3.8* | -1.4 | -0.07 | 32
O=C(NCCCn1ccnc1)c1ccc(S(=O)(=O)N2CCCCCC2)cc1 | 3.1* | -9 | 0.41 | 0.14 | -0.68 | -5
CC(C)CNC(=O)c1c2c(nc3ccccc13)-c1ccccc1CC2 | 1.1 | -15 | -1.2 | -1.2 | -0.97 | 16
Oc1ccc(Br)cc1/C=N/N1CCN(Cc2ccccc2)CC1 | 2.4* | -4 | -1.4 | -1.4 | 2.5 | -3
Cc1nn(C)cc1/C=N\NC(=O)c1ccc2c(c1)c(C)c(C)n2Cc1ccccc1 | 0.7 | -11 | -3.8* | -1.2 | -1 | -27
Cc1ccc(N2CC(C(=O)Nc3nccs3)CC2=O)cc1Cl (stereo not given) | -0.00024 | 11 | -1.3 | -0.38 | -0.63 | -26
CCCCn1c(-c2ccsc2)nc2c1c(=O)[nH]c(=O)n2CCC | 0.14 | -1 | -1 | 0.06 | -1.3 | 11
O=C(CCc1n[nH]c(=O)[nH]c1=O)N1CCOCC1 | -0.24 | -10 | 0.082 | 0.11 | . | -12
COC(=O)C(C)NC(=O)c1ccc(C(C)(C)C)cc1 (stereo not given) | . | . | . | 0.77 | . | .
Cn1c(CSc2nc3ccccc3s2)nc2ccccc21 | 0.8 | 4 | -4.7* | -1.6 | -0.32 | 11
CCCCc1nc(NCCNC(=O)c2ccco2)c(C#N)c2c1CSC(C)(C)C2 | 0.61 | 3 | -5.8* | -2.8 | . | -14
NS(=O)(=O)c1ccc(CCNC(=O)CSc2ccccc2)cc1 | -0.96 | -2 | 0.97 | -0.32 | 0.42 | -10
O=C(C(Cc1ccccc1)n1cccc1)N1CCN(c2ncccn2)CC1 (stereo not given) | -0.27 | -13 | -0.71 | 0.15 | . | 18
COC(=O)C1=C(C)NC(C)=C(C(=O)OC)C1c1ccc(OC(=O)c2oc3ccccc3c2C)c(OC)c1 | . | . | . | 0.13 | . | .
N#C/C(=N\Nc1cccc(Cl)c1)C(=O)c1ccccc1 | 0.45 | -12 | -9.2* | -0.91 | -1.2 | -14
Cn1c(CSc2nc3ccccc3s2)n[nH]c1=S | -0.054 | 1 | 1.3 | 0.65 | -0.08 | 22
C/C(=N\NC(=O)CCC(=O)Nc1ccccc1)c1cccs1 | . | . | . | 0.51 | . | .
O=S(=O)(NCc1ccco1)c1cccc2cccnc12 | -0.093 | -11 | 1.9 | -0.57 | 0.09 | 13
CC(=O)Nc1nc(-c2ccc(Cl)cc2)ns1 | . | . | . | 0.31 | . | .
SMILES | hDAT+cocaine | PLK1 inh | Cav32 inh | SDO1 yeast rescue | PTK2B oligo ant | Plk1 PBD FP
CC(=O)Nc1ccccc1O | 0.043 | . | 0.4 | 0.68 | . | .
Cc1ccc(NC(=O)COC(=O)c2cccc3c(=O)c(C)c(-c4ccccc4)oc23)cc1 | . | . | . | -1.7 | . | .
Cc1ccccc1OCCNC(=O)CSc1ccc(C(F)(F)F)cc1[N+](=O)[O-] | . | . | . | -0.73 | . | .
O=C(CC(c1ccccc1)c1cc(Br)ccc1O)NCc1ccco1 (stereo not given) | 2 | -15 | -9.9* | -0.65 | -2.4 | 15
Nc1nc(SCC(=O)Nc2cc(-c3ccccc3)nn2-c2ccccc2)n[nH]1 | 1.4* | -2 | 0.94 | 1.4 | -0.36 | -13
CCOc1ccc(C2=Nn3c(nnc3-c3ccc(OC)cc3)SC2)cc1 | 0.52 | -9 | -1.4 | -2.4 | -2.7 | 1
Nc1c([N+](=O)[O-])cnnc1-c1ccccc1 | . | . | . | 0.13 | 2.6 | .
CN1C[C@H](C(=O)NC2(C)OC3(O)[C@@H]4CCCN4C(=O)[C@H](Cc4ccccc4)N3C2=O)CC2c3cccc4[nH]cc(c34)C[C@H]21 (stereo not given in full) | 4* | . | 0.7 | . | . | .
COCC(=O)n1nc(NCc2ccc(OC)cc2)nc1NCc1ccc(OC)cc1 | 0.53 | -9 | -8.9* | -2 | 0.34 | 1
CC(=O)N(Cc1c(C)nn(-c2ccccc2)c1Cl)c1ccc(Cl)cc1 | 2 | -5 | -8.3* | -1.5 | -2.8 | 12
O=c1c2ccccc2sc2nc(C3CCCCC3)n(Cc3ccco3)c(=O)c12 | . | . | . | -1.5 | -0.49 | .
CC1CC(=O)C2=C(C1)Nc1ncnn1C2c1ccccc1 (stereo not given) | 1.1 | 29 | 0.73 | 0.58 | 0.84 | 4
CN(C)c1ccc(NC(=O)COC(=O)Cn2nnc3ccccc32)cc1 | . | . | . | 0.28 | . | .
O=C(NC(NCC1CCCO1)C(Cl)(Cl)Cl)c1cccc2ccccc12 (stereo not given) | 0.17 | -8 | -5* | -0.03 | 0.68 | 8
COc1cc(C2N=C(c3ccccc3)NO2)cc(Br)c1O (stereo not given) | 2.6* | -6 | -0.21 | -1.1 | -0.19 | 8
COc1cc(/C=C/C(=O)O)cc(S(=O)(=O)NC2CC2)c1OC | . | . | . | 1.5 | . | .
COc1ccc(CCn2c(C)cc3c(c2=O)C(c2ccc4c(c2)OCO4)C(C#N)=C(N)O3)cc1OC (stereo not given) | 2.6* | . | 1 | 0.59 | -0.57 | .
O=C(CSCc1ccc(Br)cc1)N1CCOCC1 | -1.2 | 1 | 0.48 | 1.2 | -0.4 | 4
Cc1ccc(C)c(NS(=O)(=O)c2cc(C(=O)Nc3cccc(N(C)S(C)(=O)=O)c3)ccc2C)c1 | 1.1 | -14 | -4.4* | 0.5 | -2.4 | 43
O=C1CC(c2ccc3c(c2)OCO3)c2cc3c(cc2N1)OCCO3 (stereo not given) | -2.8* | 7 | -1.3 | -0.65 | 0.07 | 7
O=C(Nc1ccc2oc(-c3ccccc3)nc2c1)c1ccc2c(c1)OCCO2 | 0.85 | -29 | 0.057 | -0.67 | -0.47 | 1
COc1ccc(C(=O)COC(=O)C(CCCCN2C(=O)C3C4C=CC(C4)C3C2=O)N2C(=O)C3C4C=CC(C4)C3C2=O)cc1 (stereo not given) | 0.027 | -7 | -3.7* | 0.48 | -0.67 | 4
CCc1nccn1S(=O)(=O)c1ccc(OC)c(C)c1C | -1.3 | -1 | -3.8* | 0.52 | 0.59 | -10
COC(=O)c1nc2n(n1)C(c1cc(OC)ccc1OC)C(C(=O)OC1CCCCC1)=C(C)N2 (stereo not given) | 1 | -7 | -4.8* | -0.92 | -0.99 | -2
Cc1ccc(C(=O)/C=C/c2ccc3c(c2)OCO3)o1 | 0.013 | 64* | -1.2 | -2.2 | 0.37 | -33
CCOC(=O)N1CCN(C(=O)CCCOc2ccccc2)CC1 | -0.017 | -8 | 0.015 | 0 | 0.59 | -15
O=C(Nc1ccc2oc(-c3ccccc3)nc2c1)c1ccco1 | . | . | . | -0.91 | . | .

Screening data deposited in PubChem BioAssay by several laboratories.
